HT1080-NT tox = kills 2HG-producing HT-1080-NT fibrosarcoma cells | HT-1080-NT fibrosarcoma viability, CellTiter-Glo ATP luminescence, 48 h | Potency, µM (doses to about 46.1 µM), for the others: at the highest dose activity, negative = less viability, actives largely listed as cytotoxic | 1.6% of 360,000 active;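 note: NT is the 2HG producing partner of a matched IDH1 knockdown line; potency is the fitted concentration of half-maximal effect; 0% = DMSO-treated cells and -100% = media-only wells without cells; nearly all actives have a fitted effect of over 55% in size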
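Compounds were tested in concentration-response format on HT-1080-NT cells for 48 hours at 37 degrees C. Cell viability came from CellTiter-Glo luminescence; curves were classified by r2, response magnitude and activity.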
IL-1B inflam inh = inflammasome signaling inhibition, IL-1 beta readout. THP-1 LPS/ATP IL-1B secretion, AlphaLISA, 16 h; active compounds read low. activity change, % at 57.5 µM. 4.7% of 360,000 active; in the data active = activity change below about -50%; inconclusive = mostly about -30% to -49%
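THP-1 cells pretreated 1 hr with compounds (up to 57.5 uM final), then stimulated with LPS (250 ng/mL final) plus ATP (1.25 mM final); secreted IL-1B measured by AlphaLISA after 16 hr, decreased signal indicating inhibition.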
DT40 TDP1 no CPT = qHTS for Inhibitors of human tyrosyl-DNA phosphodiesterase 1 (TDP1): qHTS in cells in absence of CPT | DT40 Tdp1-/- hTDP1 cells, no CPT, ATP luminescence, 48 h | Potency, µM (highest dose often 46.2 µM), for the others: at the top dose activity change, negative = growth inhibition, usual class: inhibitors | 15% of 420,000 active | AID 686978, 2013; note: potency is the fitted concentration of half-maximal effect; nearly all actives have a fitted effect of over 55% in size
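Compound effects on proliferation are scored in DT40 Tdp1-/-;hTDP1 cells in the absence of CPT. ATP levels (CellTiter-Glo luminescence) are recorded after a ≥48 hr, 37 °C incubation.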
TDP1 cell CPT = DT40-hTDP1 cell growth loss with CPT; chicken DT40 Tdp1-/-;hTDP1 cells + 20 nM CPT, ATP luminescence, 48 h; Potency, µM (series often up to 46.2 µM), without a hit: at the top dose activity change, negative = growth inhibition, most hits filed as inhibitors; 12% of 420,000 active; AID 686979; note: potency is the fitted concentration of half-maximal effect; nearly all actives have a fitted effect of over 55% in size
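Cell growth measured by CellTiter-Glo luminescence after a minimum 48 h, 37 C compound exposure with 20 nM CPT in Tdp1-knockout DT40 cells stably expressing hTDP1, seeded 400/well; qHTS titration format.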
HT1080 IDH1KD tx = HT-1080 IDH1 knockdown cell toxicity (counter line); HT-1080 IDH1 knockdown viability, ATP luminescence, 48 h; Potency, µM (titrated, usually from 46.1 µM), without a hit: at the top dose activity, negative = toxicity, hits mostly cytotoxic; 2% of 360,000 active; AID 686971;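 note: potency is the fitted concentration of half-maximal effect; 0% = DMSO wells and -100% = cell-free medium wells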
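After a 2 h attachment period, IDH1KD HT-1080 cells took pin-transferred compound for 48 h at 37 °C; ATP-based luminescence after 10 min room-temperature reagent incubation reported viability.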
12-LOX inh = ALOX12 (human) lipoxygenase inhibition; purified 12hLO, xylenol orange hydroperoxide absorbance; P18054; 1.1% of 580,000 active; Potency, µM (series often up to 108 µM), without a hit: top-dose activity change, negative = inhibition, actives largely listed as inhibitors; note: potency is the fitted concentration of half-maximal effect
Target sequence (P18054 whole entry, looked up): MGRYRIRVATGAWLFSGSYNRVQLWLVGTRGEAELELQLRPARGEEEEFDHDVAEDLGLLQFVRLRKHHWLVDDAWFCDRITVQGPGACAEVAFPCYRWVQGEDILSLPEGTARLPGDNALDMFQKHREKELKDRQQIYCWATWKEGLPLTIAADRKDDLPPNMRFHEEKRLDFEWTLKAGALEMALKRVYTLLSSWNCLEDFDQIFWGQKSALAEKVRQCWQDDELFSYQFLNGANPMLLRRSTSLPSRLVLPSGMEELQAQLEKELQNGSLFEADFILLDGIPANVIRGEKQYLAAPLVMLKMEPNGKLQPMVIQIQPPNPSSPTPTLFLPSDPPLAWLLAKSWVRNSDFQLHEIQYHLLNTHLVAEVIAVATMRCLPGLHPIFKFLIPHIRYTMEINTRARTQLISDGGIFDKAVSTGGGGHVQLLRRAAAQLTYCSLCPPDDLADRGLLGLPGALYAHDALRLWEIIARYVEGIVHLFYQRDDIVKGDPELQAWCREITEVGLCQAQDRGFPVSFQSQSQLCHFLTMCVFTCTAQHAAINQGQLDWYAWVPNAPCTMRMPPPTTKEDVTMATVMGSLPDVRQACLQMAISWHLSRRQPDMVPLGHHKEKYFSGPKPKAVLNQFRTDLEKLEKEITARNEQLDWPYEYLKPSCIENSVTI
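Hydroperoxide product was detected by ferrous iron/xylenol orange as the 573 to 405 nm absorbance ratio. Arachidonic acid at 40 uM (final) was turned over for 30 min at room temperature by 150 nM human 12hLO, pH 7.0 Hepes buffer, after 15 min compound preincubation.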
* hit, by the source's call; ? = inconclusive; / = no result given; [ ] = dose if it differs, or a comment. This is one part of a sample in which hits are shown more often than they occur. Unless noted, calls come from the whole dose curve; as a rule, active = well fitted curve in the direction sought with a large enough effect; inconclusive = small, poorly fitted or top-dose-only effect, or another doubt; inactive = no such curve, though single readings can be large; an effect the other way counts as inactive or inconclusive. Unless noted, % is set by controls: 0 for no effect and ±100 for the full control effect.

SMILES	HT1080-NT tox	IL-1B inflam inh	DT40 TDP1 no CPT	TDP1 cell CPT	HT1080 IDH1KD tx	12-LOX inh
CCN(CC(=O)Nc1cc(S(=O)(=O)N2CCOCC2)ccc1C)Cc1ccccc1	12%	-4	13µM*	16µM*	3%	-7%
CCCCn1nc(C(=O)Nc2ccc(OC)c(OC(F)F)c2)c2ccccc2c1=O	/	/	/	/	/	27%
Clc1cccc(CNc2ccn3nc(-c4ccccc4Cl)cc3n2)c1	?	-73*	?	?	?	-3%
COC(=O)Nc1nc(C)c(C(=O)c2ccccc2)s1	?	26	12µM*	8.2µM*	?	-10%
COc1ccc(-c2cc(N3CCCN(C(=O)c4ccc(C)s4)CC3)n[nH]2)cc1	/	/	/	/	/	47%
COc1ccc(Cl)cc1NC(=O)NCCN1CCCCC1	-3%	-27	-10%	-1%	-2%	-6%
CC(=O)c1ccc(OCCCC(=O)N2CCN(S(=O)(=O)c3cccs3)CC2)cc1	-22%	-21	12µM*	?	-21%	0%
CCC(Sc1nnc2c(n1)[nH]c1ccccc12)C(=O)Nc1ccccc1OC (stereo unspecified)	/	/	21µM*	?	/	-1%
COc1ccc(OC)c(NC(=O)CC2SC(=N)N(c3ccccc3)C2=O)c1 (stereo unspecified)	0%	-7	-7%	1%	2%	0%
CC(C)C[C@H]1CNC(=S)N1C[C@H]1CCCN1C[C@H](Cc1ccccc1)N1C[C@H](Cc2ccc(O)cc2)N(CC2CCCCCC2)C1=S	21µM*	-12	13µM*	15µM*	15µM*	40µM*
CCN1CCN(CCCNC(=O)c2ccc3nc(Cc4ccccc4)oc3c2)CC1	/	/	22%	9%	/	-24%
COc1ccc(-n2c(-c3ccc(C)cc3)n[nH]c2=S)cc1	14%	-18	?	?	17%	?
CCn1ncc(CN2CCCC23CCN(c2cc(C)nc4ccccc24)CC3)c1C	/	/	/	/	/	46%
NC(=O)c1ccsc1NC(=O)COC(=O)c1cc(Cl)ccc1Cl	/	/	/	/	/	11%
COc1cc(C(=O)NCCN2C(=O)S/C(=C\c3ccc(F)cc3)C2=O)ccc1OCC(=O)N1CCOCC1	?	-1	15µM*	16µM*	14%	/
O=C(/C=C\c1ccco1)Nc1cc([N+](=O)[O-])ccc1F	1.5µM*	22	1.6µM*	2.1µM*	?	?
Nc1c(C(=O)NCc2ccccc2)c2nc3ccccc3nc2n1CCCN1CCOCC1	?	-29	-80%	?	?	-26%
Cc1cc(N2CCN(C(=O)OC(C)(C)C)C[C@@H]2C)ccc1N1CCN(Cc2ccccc2)[C@@H](C)C1	/	/	/	/	/	-23%
O=C(Nc1ccc(S(=O)(=O)N2CCOCC2)cc1)c1ccco1	11%	-9	?	-1%	15%	0%
CCCCC1Cc2[nH][nH]c(=O)c2C(c2ccc(F)cc2)O1 (stereo unspecified)	?	-2	?	?	26µM*	?
O=Cc1cn(-c2ccccc2)nc1-c1ccc(F)cc1	2%	-18	21µM*	?	5%	17%
O=C(NNC(=S)Nc1ccc(F)c(Cl)c1)c1ccccc1Br	?	-62*	?	?	?	?
O=C(NS(=O)(=O)c1cccc(F)c1)[C@H]1O[C@@H](n2ccc(=O)[nH]c2=O)[C@H](O)[C@@H]1O	/	/	/	/	/	-11%
O=C1CC(c2noc(-c3ccc(C(F)(F)F)cc3)n2)CN1C1CCCCC1 (stereo unspecified)	/	/	/	/	/	10%
O=C(CN1CCN(C(=O)c2ccccc2)CC1)Nc1cc(S(=O)(=O)N2CCCC2)ccc1Cl	-9%[9.24 µM]	7	?	?	-2%	11%
SMILES	HT1080-NT tox	IL-1B inflam inh	DT40 TDP1 no CPT	TDP1 cell CPT	HT1080 IDH1KD tx	12-LOX inh
S=C(NCc1ccco1)Nc1cc(-c2ccccc2)[nH]n1	-11%	/	?	12%	-24%	5µM*
CCNC(=O)CSc1nc2ccccc2c(=O)n1CCCOC(C)C	18%	2	-12%	-6%	13%	0%
COc1cc2nc(N3CCCN(C)CC3)nc(N3CCN(C)CC3)c2cc1OC	-14%	/	16µM*	14µM*	-11%	/
CC1(c2cccnc2)N(Cc2ccccc2)C(=O)OC12CCN(C(=O)C1CCOCC1)CC2 (stereo unspecified)	/	/	/	/	/	4%
COCC(C)n1c(C)cc(C(=O)CSc2nc3ccccc3c(=O)[nH]2)c1C (stereo unspecified)	?	21	21µM*	?	?	?
CC(=O)N1CCN(C(=O)[C@@]23CCCC[C@H]2N(CCC(C)C)C(=O)CC3)CC1	/	/	/	/	/	59%
COC(=O)[C@@H]1Cc2ncn(Cc3ccc(OC)cc3)c2CN1S(=O)(=O)Cc1ccccc1	/	/	/	/	/	24%
Nc1c(C(=O)CSc2ccccn2)c(=O)[nH]c(=O)n1C1CC1	8%[9.24 µM]	8	-1%	-12%	7%	-10%
Cc1ccccc1OCC(=O)Nc1ccc2nc(SCC(=O)N(C)c3ccccc3)sc2c1	/	/	10µM*	18µM*	/	-2%
Cc1cc(=O)n(CC(=O)Nc2cc(F)ccc2F)c(N2CCc3ccccc3C2)n1	/	/	/	/	/	-11%
O=C(Nc1cccc(-c2nc3ccccc3s2)c1)c1cc(=O)c2ccccc2o1	8%	0	2.1µM*	?	14%	-5%
CCOc1cc(=O)n2c(c1C(=O)Nc1cccc(Cl)c1F)CCCC2	/	/	/	/	/	6%
Cc1ccc(NC(=O)CCc2ncc(-c3c(F)cccc3F)o2)c(Cl)c1	/	/	/	/	/	-22%
Cc1n[nH]c(C)c1C(=O)CC1(O)C(=O)N(C)c2ccccc21 (stereo unspecified)	/	/	/	/	/	14%
CCCNC(=O)COc1ccccc1[N+](=O)[O-]	2%	23	-5%	11%	3%	1%
Cc1c(NC(=S)N/N=C\c2ccccc2O)c(=O)n(-c2ccccc2)n1C	-1%	68	21µM*	?	-26%	-4%
CC(=O)/C(=C/c1ccccc1)C(=O)Nc1ccccc1C	?	-104*	4.6µM*	?	?	6%
COCOCCn1cc(CN2CCS(=O)(=O)N(Cc3ccc(-c4ccc(Cl)cc4)cc3)C(CC(C)C)C2=O)nn1 (stereo unspecified)	?	5	23µM*	?	?	-11%
Cc1ccc(C(C(=O)Nc2ccc3c(c2)OCO3)N(C)C(=O)Cc2c[nH]c3ccccc23)cc1 (stereo unspecified)	?	-52*	-20%	?	?	-17%
CCOC(=O)C1(Cc2cccc(OC)c2)CCN(Cc2ccc(OC)c(OC)c2)CC1	?	-22	21µM*	?	-21%	-6%
CC1(C)CC(N2CCCCC2)=CC(=[N+]2CCCCC2)C1	4.1µM*	-70*	0.18µM*	0.15µM*	?	?

High-throughput results as filed in PubChem.
